The list is not random: actives were taken first. Their share in the collection is about 8.7%.
12-LOX inh – Primary qHTS assay for inhibitors of human arachidonate 12S-lipoxygenase (ALOX12): Round 2; AID 1671190, 2021; actives 1.1% (n = 580,000); purified 12hLO, xylenol orange hydroperoxide absorbance; Potency, µM (doses to about 108 µM), inactives show at the top dose activity change, negative = inhibition, most hits filed as inhibitors; Polyunsaturated fatty acid lipoxygenase ALOX12 (Homo sapiens), P18054; note: % is set by controls: 0 for no effect and ±100 for the full control effect
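Purified human 12hLO at 150 nM in 25 mM Hepes, 0.01% Triton X-100, pH 7.0, preincubated 15 min at room temperature with compound. Reaction started with 40 uM arachidonic acid, 30 min at room temperature. Hydroperoxide measured by Fe-xylenol orange, 573/405 nm absorbance ratio.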
HP1b binding inh – HTS for Inhibitors of HP1-beta Chromodomain Interactions with Methylated Histone Tails. actives 0.56% (n = 390,000). Potency, µM (titrated, usually from 114 µM), for inactives: top-dose activity change, negative = inhibition, usual class: inhibitors. AlphaScreen HP1-beta / biotin-H3K9me3 peptide binding. Chromobox protein homolog 1 (Homo sapiens), P83916; note: nearly all actives have a fitted effect of over 70% in size
Target sequence (P83916 whole entry, looked up): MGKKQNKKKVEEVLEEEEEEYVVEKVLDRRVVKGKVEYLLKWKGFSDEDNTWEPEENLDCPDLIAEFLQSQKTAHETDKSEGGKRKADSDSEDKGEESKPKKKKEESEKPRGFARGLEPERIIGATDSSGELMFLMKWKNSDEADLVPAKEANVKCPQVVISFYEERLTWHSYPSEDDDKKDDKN
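Compound inhibition of the preformed complex between 50 nM HP1-beta and 50 nM biotinylated H3K9me3 peptide was read by AlphaScreen. Buffer was PBS pH 7.4 with 0.01% Tween-20. Incubations ran 30 min at room temperature, with 10 ug/mL donor/acceptor beads.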
JMJD2A Tudor – qHTS Assay for Inhibitors of JMJD2A-Tudor Domain | Lysine-specific demethylase 4A (Homo sapiens), O75164 | AlphaScreen JMJD2A-Tudor / H3K4me3 peptide binding | Potency, µM (series often up to 114 µM), without a hit: top-dose activity change, negative = inhibition, actives largely listed as inhibitors | actives 4.4% (n = 390,000) | AID 504339, 2011; note: % is set by controls: 0 for no effect and ±100 for the full control effect; nearly all actives have a fitted effect of over 50% in size
Sfp PPTase inh – qHTS Assay for Inhibitors of Bacillus subtilis Sfp phosphopantetheinyl transferase (PPTase); Potency, µM, for inactives: largest response in the series, negative = inhibition, hits mostly inhibitors; actives 3.5% (n = 310,000); Biochemical Sfp PPTase activity, qHTS; 4'-phosphopantetheinyl transferase ffp (Bacillus subtilis), Q9F4F7;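 note: the enzyme is Sfp with the accession as filed and its product quenches rhodamine fluorescence; 0% = enzyme reaction without inhibitor and -100% = no enzyme wells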
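After 15 min at room temperature with compound, 15 nM Sfp received 5 uM rhodamine-CoA plus 12.5 uM BHQ-2-ybbR (50 mM Hepes pH 7.6, 10 mM MgCl2). Rate came from the fluorescence difference over 30 min, ex 525/em 598 nm.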
BAZ2B block – qHTS Assay for Inhibitors of BAZ2B | Bromodomain adjacent to zinc finger domain protein 2B (Homo sapiens), Q9UIF8 | AlphaScreen BAZ2B-H3K14Ac peptide displacement | Potency, µM (top dose mostly 114 µM), inactives show at the highest dose activity change, negative = inhibition, hits mostly inhibitors | actives 4.4% (n = 360,000) | AID 504333, 2011; note: % is set by controls: 0 for no effect and ±100 for the full control effect; nearly all actives have a fitted effect of over 60% in size
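Multi-concentration screen (max 110 uM) measuring displacement of acetylated histone H3 peptide from BAZ2B by AlphaScreen, using 50 nM protein, 50 nM peptide and 10 ug/mL streptavidin donor plus Ni-chelate acceptor beads.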
G9a inh – qHTS Assay for Inhibitors of Histone Lysine Methyltransferase G9a | Histone-lysine N-methyltransferase EHMT2 (Homo sapiens), Q96KQ7 | Potency, µM (doses to about 102 µM), inactives show at the highest dose activity, negative = inhibition, hits mostly inhibitors | actives 8.8% (n = 350,000) | G9a H3K9 monomethylation, AlphaScreen, 2 h; note: % is set by controls: 0 for no effect and ±100 for the full control effect; nearly all actives have a fitted effect of over 75% in size
Target sequence (Q96KQ7 913-1193 limits assumed): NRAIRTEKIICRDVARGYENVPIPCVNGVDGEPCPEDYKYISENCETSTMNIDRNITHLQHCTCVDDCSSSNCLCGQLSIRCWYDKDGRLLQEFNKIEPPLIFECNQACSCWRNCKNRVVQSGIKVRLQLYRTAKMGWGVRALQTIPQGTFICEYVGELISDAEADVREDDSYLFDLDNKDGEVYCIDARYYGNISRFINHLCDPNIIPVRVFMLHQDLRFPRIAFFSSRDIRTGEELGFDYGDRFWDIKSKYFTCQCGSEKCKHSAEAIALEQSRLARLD
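Using a bead-based AlphaScreen, monomethylated H3K9 product from 2 h room-temperature reactions (G9a 20 nM, peptide 500 nM, SAM 20 uM) was detected with 0.5 ug/mL rabbit anti-H3K9me1 antibody.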
* marks the source's active call; other numbers are inactive results; i = inactive; ? = inconclusive; / = not tested or not shown; ! = a repeat was not active; [ ] = another dose, or the depositor's remark. Calls come from the whole dose curve; as a rule, active = well fitted curve in the direction sought with a large enough effect; inconclusive = small, poorly fitted or top-dose-only effect, or another doubt; inactive = no such curve, though single readings can be large; an effect the other way counts as inactive or inconclusive. Potency is the fitted concentration of half-maximal effect.

SMILES	12-LOX inh	HP1b binding inh	JMJD2A Tudor	Sfp PPTase inh	BAZ2B block	G9a inh
CCCCOc1ccc(NC(=O)c2ccccc2Cl)c2cccnc12	40%	/	/	/	/	/
Cc1sc2ncnc(N3CCC(C(=O)Nc4ccc(Cl)cc4Cl)CC3)c2c1C	-11%	19%	-10%	/	-2%	56µM*
CCc1ccc(C(=O)N2CC(c3nnc(-c4ccc(C)cc4)o3)C3(CCOCC3)C2)cc1 (stereo not drawn)	-6%	/	/	/	/	/
Cc1cc(C)nc(SCC(=O)N/N=C/c2cccc([N+](=O)[O-])c2)n1	-19%	-24%	40µM*	-1%	5%	-23%
COc1cc(OC)c2c(-c3cccc(-c4ccc(N(C)C)cc4)c3)cc(=O)oc2c1	-40%	?	10µM*	-10%	/	8.9µM*
CCn1cc(C(=O)O)c(=O)c2cnc(N3CCN(C(=S)Nc4ccccc4Cl)CC3)nc21	-25%	6%	-2%	18%	-4%	56µM*
COCCN1C(=O)c2oc3ccccc3c(=O)c2C1c1ccc(OC)c(OC)c1 (stereo not drawn)	332%	?	56µM*	8%	-4%	-4%
Cc1ccc2nc(N(CCN(C)C)C(=O)/C=C/c3cccs3)sc2c1	-17%	22%	-12%	-1%	-1%	-5%[59 µM]
O=C(Nc1c(F)c(F)c(F)c(F)c1F)C12CC3CC(CC(C3)C1)C2	55%	/	/	/	/	/
CN1N=C2c3ccccc3CCCC2C1c1ccc(F)cc1 (stereo not drawn)	40µM*	22%	-17%	-6%	-20%	79µM*
CCOc1cc(N2CCOCC2)c(OCC)cc1NC(=O)c1oc2ccccc2c1C	-5%	-2%	-20%	4%	/	-7%
Cc1ccc(C2C(C#N)=C(N)SC(N)=C2C#N)cc1	?	8%	?	-22%	-7%	45µM*
COC(=O)c1c(NC(=S)Nc2cc(OC)c(Cl)cc2OC)sc2c1CCCCC2	40µM*	-38%	50µM*	?	-11%	12%[59 µM]
COc1ccc(C2=NOC(C(=O)Nc3ccc4c(c3)OCO4)C2)cc1OC (stereo not drawn)	3%	17%	-26%	5%	/	50µM*
COc1ccc(-n2c(Cc3cccn3C)nnc2SCC(=O)Nc2ccccc2)cc1	i	-18%	?	-1%	?	28µM*
CCCCOC(=O)C1=C(C)Nc2ncnn2C1c1ccc(OCC)c(OC)c1 (stereo not drawn)	-33%	17%	-18%	6%	?	12%[59 µM]
COc1ccc(CNC(=O)C(=O)c2c[nH]c3ccccc23)cc1	-18%	/	/	/	/	/
CCc1ccc(CNC(=O)C2CCCN(c3nnc(C)c4c(C)n(-c5ccc(OC)cc5)nc34)C2)cc1 (stereo not drawn)	-16%	-14%	?	/	-28%	10µM*
O=C(NNc1nc(-c2ccc(Br)cc2)cs1)c1ccco1	5%	30%	-26%	-10%	-38%	28µM*
CC12CCC(C(=O)NCc3ccco3)(OC1=O)C2(C)C (stereo not drawn)	15%	9%	-13%	16%	-30%	-23%[12.7 µM]
Cc1cc(C2=CC(C)(c3cc(C)oc3C)Nc3nc(C(F)(F)F)nn32)c(C)o1 (stereo not drawn)	/	/	/	13µM*	56µM*	?
CCc1ccc(OCCCSc2nc(-c3ccc(C(C)(C)C)cc3)nc3cc(=O)[nH]n23)cc1	-24%	-25%	25µM*	/	50µM*	12%[59 µM]
O=C(N/N=C/C=C/c1cccc([N+](=O)[O-])c1)C(O)c1ccccc1 (stereo not drawn)	5%	33%	-2%	15%	-2%	20%[0.501 µM]
O=C(O)c1ccccc1NS(=O)(=O)c1ccc2ccccc2c1	?	21%	-7%	9%	-17%	2%[12.7 µM]
Nc1c(C(=O)O)cnc2c(-c3ccc(Cl)cc3)cnn12	?	-4%	28µM*	-5%	28µM*	?
SMILES	12-LOX inh	HP1b binding inh	JMJD2A Tudor	Sfp PPTase inh	BAZ2B block	G9a inh
Cc1c(C(=O)OCC(=O)Nc2ccc(N3CCOCC3)cc2)oc2ccccc12	-26%	1%	-16%	/	10%	16%[0.501 µM]
Cc1noc(C)c1C(=O)OC(C)C(=O)NC1CCCC1 (stereo not drawn)	-2%	/	/	/	/	/
COc1ccc(C)cc1NC(=O)C(Sc1nnc2ccccn12)c1ccccc1 (stereo not drawn)	-1%	-15%	-16%	7%	-6%	20%[59 µM]
Cn1c(-c2cc(Br)ccc2O)n[nH]c1=S	?	?	4.5µM*	11%	-33%	0.5µM*
CCCCC(=O)n1nc(-c2ccc(Cl)cc2)nc1N	6%	/	/	/	/	/
CCCCC1=CC2=C(c3ccco3)C(=O)C(C)(OC(=O)c3ccc(OC)cc3)C(=O)C2=CN1Cc1ccc2c(c1)OCO2 (stereo not drawn)	/	?	-36%	?	-38%	?
COc1ccc2c(c1)[N+](C)(C)C(C)(C)C=C2C	32µM*	?	18µM*	-13%	-22%	?
COc1ccc2ccccc2c1CN1CCC2(CC1)[C@H](O)C[C@@H]2OCCN	110%	/	/	/	/	/
CC1CCC(N2CCN(S(C)(=O)=O)CC2)CC1 (stereo not drawn)	?	45µM*	3.2µM*	-26%	32µM*	?
O=C1CCCCC(C(=O)NCCc2ccccc2)N1 (stereo not drawn)	22%	/	/	/	/	/
O=C(NCCN1CCC(n2c(=O)[nH]c3ccccc32)CC1)c1ccc(Cl)c(Cl)c1	32µM*	/	/	/	/	/
COc1cccc(CN2CCCCCNC(=O)[C@@H]3CCC[C@@H]32)c1	181%	/	/	/	/	/
CC(C)CN(CCCNC(=O)c1cc(=O)[nH]c2ccc(S(=O)(=O)N3CCCC3)cc12)CC(C)C	-23%	8%	-11%	/	13%	29%[59 µM]
C=CCSC1=C(C#N)C(c2cccc(OC)c2)CC(=O)N1 (stereo not drawn)	?	-6%	-8%	35µM*	5%	45µM*
COc1ccc(OCc2nc(C)c(CCO)c(=O)n2CC(=O)Nc2ccc(OC)c(OC)c2)cc1	14%	/	/	/	/	/
COc1ccc(Cc2nc(-c3cccs3)no2)cc1	-7%	173%	119%	-5%	67%	113%

Compound activity as filed in PubChem BioAssay.
